# About 150 (0.052%) of roughly 290,000 compounds were called active. Only a selection was taken, and actives are over-represented in it overall. Entries with a potency or affinity are not part of this list. Values without a mark were called inactive.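 The calls were made as follows: active = inhibition of at least 50% with at least 30 cells and total cytoplasm GFP at most 10,000,000; inconclusive = under 30 cells or total GFP of 10,000,000 plus; inactive = the rest.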
# Target: G-protein coupled receptor 35 (Homo sapiens) (UniProt Q9HC97)
# Assay: GPR35 antagonists blocking zaprinast-driven arrestin recruitment, primary screen, imaging, U2OS, beta-arrestin-GFP, zaprinast agonist (AID 2058)
# Conditions: U2OS GPR35 beta-arrestin-GFP translocation imaging, zaprinast antagonism; at 10 µM; stronger effect = higher value
# Sequence of G-protein coupled receptor 35 (Homo sapiens) (Q9HC97 whole entry, looked up): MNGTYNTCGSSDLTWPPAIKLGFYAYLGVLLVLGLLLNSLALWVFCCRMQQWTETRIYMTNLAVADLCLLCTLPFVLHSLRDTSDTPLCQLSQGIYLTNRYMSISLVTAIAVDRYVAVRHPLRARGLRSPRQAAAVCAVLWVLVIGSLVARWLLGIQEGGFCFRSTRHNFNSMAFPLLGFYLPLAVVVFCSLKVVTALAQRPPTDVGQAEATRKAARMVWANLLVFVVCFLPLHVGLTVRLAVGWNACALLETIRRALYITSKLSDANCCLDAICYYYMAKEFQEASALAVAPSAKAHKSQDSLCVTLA
row,SMILES,inhibition
1,CCn1cnc2cc(NCc3ccc(OC)cc3)ccc21,-12.4%
2,COc1ccccc1N=Nc1ccc(N)c(C)c1,5.6%
3,Cn1cc(/C=C/C(=O)N2CCCC(C(=O)c3ccc(C(C)(C)C)cc3)C2)cn1 (stereo not drawn),-6.4%
4,Cc1ccccc1N1CCN(C2CCCN(C(=O)c3ccc(Cl)s3)C2)CC1 (stereo not drawn),0.1%
5,CCOC(=O)N1CCN(C(=O)C2CCN(S(=O)(=O)c3ccc(OCC)cc3)CC2)CC1,10.5%
6,CCc1ccc(/C=C2/SC(=S)N(CCC(=O)Nc3ccc(C(=O)O)cc3)C2=O)cc1,-13.9%
7,Nc1c(C(=O)Nc2nccs2)sc2nc(-c3cccs3)cc(C(F)(F)F)c12,14.2%
8,CC(=O)NS(=O)(=O)c1ccc(NC(=O)/C=C/c2cn(-c3ccccc3)nc2-c2ccccc2)cc1,-3%
9,Cc1ccc(CNC(=O)CSc2nc3ccsc3c(=O)n2Cc2ccc(C(=O)O)cc2)cc1,-4.6%
10,CCN1/C(=C/C=C/C=C/c2sc3ccccc3[n+]2CC)Sc2ccccc21,58.9%
11,CCC(NC(=S)NC1CCCCC1)c1ccccc1 (stereo not drawn),-4.4%
12,Cc1ccc2nc(/C(C#N)=C/c3ccccc3C(=O)O)[nH]c2c1,-7.1%
13,CCOC(=O)c1c(-c2ccc(C)cc2)csc1NC(=O)/C(C#N)=C/c1ccc(O)c(OC)c1,2.7%
14,CCOCCCNC(=O)C(c1ccc(Cl)cc1)N1CCN(c2ccccc2)CC1 (stereo not drawn),5.9%
15,O=C(Nc1ccc(Cl)cn1)c1ccc(Oc2ccccc2)cc1,0.8%
16,CCN1C(=O)/C(=C/C=C2\N(CC)c3cc(S(=O)(=O)N(C)C)ccc3N2c2ccccc2)SC1=S,62% (active)
17,COc1cccc(C(=O)NC(=S)Nc2ccccc2N2CCCCC2)c1,9.4%
18,CC(C)N1C(=O)S/C(=C/c2ccc(Sc3nc4ccccc4[nH]3)o2)C1=O,-6.1%
19,Fc1ccc(-[n+]2nc(Nc3ccccc3)sc2-c2ccc(OCc3ccccc3)cc2)cc1,8.3%
20,CS(=O)(=O)c1ccc(NCCc2ccc(S(N)(=O)=O)cc2)c([N+](=O)[O-])c1,-3.1%
21,O=C(NCc1nnc(SCc2ccccc2)n1-c1ccccc1)C12CC3CC(CC(C3)C1)C2,-5.7%
22,CSC1=NSC2=NC(=O)/C(=C/c3coc4ccccc4c3=O)C(=N)N12,4.5%

row,SMILES,inhibition
1,COc1ccc(CCC(=O)Nc2ccc(Cl)c(S(=O)(=O)N3CCCC3)c2)cc1,-7.8%
2,CC(C)c1ccc(NC(=O)CSc2nc3ccsc3c(=O)n2CCC(=O)O)cc1,6.9%
3,CCN(C(=O)C(C)OC(=O)C1C(C(=O)OC)=C(C)NC(C)=C1C(=O)OC)c1ccccc1 (stereo not drawn),-20.3%
4,COc1cc(/C=N/NC(=O)CC2(C)OCCCO2)ccc1OCc1ccc(Cl)cc1Cl,10.6%
5,CC[n+]1ccc(/C=C/c2ccc(N(C)C)cc2)c2ccccc21,103% (active)
6,CC(=O)Nc1cccc(NC(=O)Cc2ccc3ccccc3c2)c1,0.8%
7,COc1ccc(NC(=O)/C(Cl)=C(/Cl)S(=O)Cc2ccc(Cl)cc2)cn1 (stereo not drawn),3.1%
8,CCN1C(=O)/C(=C/C=C2/Sc3ccccc3N2CCO)SC1=S,-15.5%
9,O=C(CCc1nnc2n(Cc3ccc(F)cc3)c(=O)c3ccccc3n12)NCCCN1CCOCC1,-5.8%
10,Cc1ccc(S(=O)(=O)N[C@@H](Cc2ccccc2)C(=O)N2CCC(C(=O)N[C@@H](CC(C)C)C(=O)O)CC2)cc1,1%
11,COc1ccc(S(=O)(=O)N2CCN(c3ccccn3)CC2)cc1OC,2.6%
12,CC(NC(=O)Cn1nc(C(=O)O)c2ccccc2c1=O)C12CC3CC(CC(C3)C1)C2 (stereo not drawn),8%
13,CN(C(=O)COC(=O)c1ccccc1NC(=O)c1ccco1)C1CCS(=O)(=O)C1 (stereo not drawn),29.1%
14,CCCCOC(=O)c1ccc(NC(=O)c2ccccc2OC)cc1,12.9%
15,Cc1[nH]c2ccccc2c1/C=C/c1nc2ccccc2c(=O)[nH]1,-11.7%
16,COc1ccc(N2CCN(C3CC(=O)N(Cc4ccccc4)C3=O)CC2)cc1 (stereo not drawn),6.4%
17,O=C(CSc1nc2cc(Cl)ccc2c(=O)n1Cc1ccco1)Nc1ccc(S(=O)(=O)N2CCOCC2)cc1,-2.6%
18,CCc1nnc(NS(=O)(=O)c2ccc(NC(=S)NC(=O)/C=C/c3ccc(F)cc3)cc2)s1,11.3%
19,COc1ccc(C2SCCN2C(=S)Nc2ccc(F)cc2)cc1 (stereo not drawn),-0.3%
20,COc1ccc2nc(C)cc(NCc3cccc(C(F)(F)F)c3)c2c1,-5.8%
21,O=c1[nH]cnc2sc3c(c12)CN(Cc1ccccc1)CC3,-2.4%
22,CC(C)NC(=O)/C(C#N)=C/c1ccc(N(C)C)o1,19.2%

row,SMILES,inhibition
1,CC(C)(C)C(=O)C[n+]1ccccc1,-9.2%
2,Cc1cc(NC(=O)CSc2nnc(-c3c[nH]c4ccccc34)n2-c2ccc(Cl)cc2)no1,3.9%
3,O=C(CCN1C(=O)/C(=C/c2cccs2)SC1=S)Nc1ccc(C(=O)O)c(O)c1,-2.6%
4,COc1ccc(/C=C2/SC(=S)N(Cc3ccccc3)C2=O)cc1O,-18.7%
5,O=C(/C=C/c1ccccc1)NC(NC(=S)Nc1ccc(Cl)cc1)C(Cl)(Cl)Cl (stereo not drawn),-0.3%
6,N/C(=N\OC(=O)COc1ccccc1)c1ccncc1,-1.4%
7,CCN(CC)c1ccc(/C=C(/C#N)C(=O)NC(C)C)o1,14.3%
8,O=C(Nc1nc(-c2cccc([N+](=O)[O-])c2)cs1)C(c1ccccc1)c1ccccc1,0.8%
9,CCOc1ccc(NC(=O)C(C)Oc2ccccc2C(=O)Nc2cccc(Cl)c2Cl)cc1 (stereo not drawn),12.3%
10,CCOc1ccccc1/C=N/NC(=O)Cc1csc(Nc2cccc(C(F)(F)F)c2)n1,20%
11,CN(C)c1ccc(/C=C/C(=O)c2ccccc2O)cc1,21.4%
12,N#C/C(=C/c1ccc(Sc2nc3ccccc3[nH]2)o1)c1cccc(F)c1,-1.5%
13,Nc1c(S(=O)(=O)c2cccs2)c2nc3ccccc3nc2n1CC1CCCO1 (stereo not drawn),4.2%
14,O=C(c1ccsc1)N1CCCC(Nc2ccc(F)c(F)c2)C1 (stereo not drawn),0%
15,O=C(COc1ccc(S(=O)(=O)N2CCCC2)cc1Cl)N1CCN(c2ccccc2)CC1,-0.4%
16,CC[n+]1c(/C=C/c2ccc(N(C)C)cc2)ccc2ccccc21,6.3%
17,O=C(/C=C\c1ccco1)c1ccc(NC(=O)c2ccco2)cc1,15.5%
18,Cc1[nH]c(=O)[nH]c(=O)c1S(=O)(=O)N1CCCC(C(=O)N2CCN(c3ccccc3Cl)CC2)C1 (stereo not drawn),3.5%
19,Cc1cccc(Cc2cnc(N3C(=N)SC(C)C3=O)s2)c1 (stereo not drawn),-5.2%
20,O=C(NN1CCOCC1)c1ccccc1Br,2.6%
21,O=C(Nc1ccccc1)C1=C[C@@H](c2csc3ccccc23)C[C@@H](OCc2ccc(CO)cc2)O1,-24.8%
22,CCCCCC(=O)N/N=C(\C)c1ccc(Cl)cc1,-9.2%

row,SMILES,inhibition
1,COc1ccc(/C=C2\CC/C(=C\c3ccc(OC)c(OC)c3)C2=O)cc1OC,-1.3%
2,N#Cc1c(Cl)nc(SCc2ccccc2)nc1-c1ccccc1,10.7%
3,O=C(CCN1C(=O)/C(=C\C=C\c2ccccc2)SC1=S)Nc1ccc(C(=O)O)cc1,1.6%
4,COc1cc(-c2nc(Cc3c(F)cccc3Cl)no2)cc(OC)c1OC,7.3%
5,COC(=O)c1ccc(CSc2nc(C)nc3c2c(=O)n(C)c(=O)n3C)o1,-16.8%
6,O=C(CCN1C(=O)/C(=C/c2ccc3c(c2)OCO3)SC1=S)Nc1ccc(C(=O)O)cc1,0.4%
7,O=C(NCc1ccc2c(c1)OCO2)C1CC(=O)N(CCc2ccc(Cl)cc2)C1 (stereo not drawn),-11.7%
8,Cc1cc(=O)cc(C)n1-c1ccc(Cl)cc1,-8.7%
9,COc1ccc(OC)c2[nH]c(C(=O)N3CCC(C(=O)O)CC3)cc12,-3.2%
10,Cc1ccc(C)c(NC(=O)Nc2ccc3c(c2)OCO3)c1,-7.8%
11,O=C1C(=O)N(CCN2CCOCC2)C(c2cccc(Cl)c2)/C1=C(\O)c1ccc2c(c1)OCCO2 (stereo not drawn),-1.2%
12,O=C(CNC(=O)N1CC(=O)Nc2ccccc21)Nc1ccc(F)c(Cl)c1,-6.4%
13,COc1cccc(Cn2cccc(NC(=O)NCc3ccccc3)c2=O)c1,-1%
14,Cc1ccc(-c2cc(-c3ccco3)c3c(N)c(C(=O)NN)oc3n2)cc1,-7.6%
15,Cc1cc(C)c(S(=O)(=O)N2CCCOC2CNC(=O)C(=O)NCc2cccs2)c(C)c1 (stereo not drawn),-5.9%
16,Cc1ccc(C(OCC(O)CNC(CO)C(O)c2ccc([N+](=O)[O-])cc2)c2ccccc2)cc1 (stereo not drawn),2%
17,O=C1/C(=C\c2cc([N+](=O)[O-])ccc2O)SC(=S)N1Cc1ccc(Cl)cc1,61.1% (active)
18,O=C(NC1CCCC1)C(c1ccccn1)N(C(=O)c1csnn1)c1ccccc1 (stereo not drawn),13.8%
19,Cc1ccc(NC(=O)c2nc[nH]c2C(=O)N[C@@H](C)c2ccccc2)cc1,53.8%
20,COCCNC(=O)CSc1nc2ccc(N3CCOCC3)cc2c(=O)n1CCc1ccccc1,-7.7%
21,CC(=O)Nc1sc(N/N=C\c2ccc(O)cc2)nc1-c1cccs1,-8.9%
22,COc1ccc(/C=C2\SC(=S)N(CCCC(=O)Nc3ccc(O)cc3)C2=O)cc1,44.8%

# From PubChem BioAssay AID2058 (Sanford-Burnham Center for Chemical Genomics, 2009)
